{"source": "PubChem BioAssay AID492953", "about": "(The Scripps Research Institute Molecular Screening Center, 2010)", "note": "About 4,200 (1.2%) of roughly 340,000 compounds were called active.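 The calls were made as follows: active = inhibition above the mean of all tested compounds plus 3 SD (cut at about 24% in these data); inactive = the rest.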 The full list was thinned out, with actives kept by preference.", "data": [{"biological_target": "Platelet-activating factor acetylhydrolase IB subunit alpha2 (Homo sapiens) (UniProt P68402)", "sequence (P68402 whole entry, looked up)": "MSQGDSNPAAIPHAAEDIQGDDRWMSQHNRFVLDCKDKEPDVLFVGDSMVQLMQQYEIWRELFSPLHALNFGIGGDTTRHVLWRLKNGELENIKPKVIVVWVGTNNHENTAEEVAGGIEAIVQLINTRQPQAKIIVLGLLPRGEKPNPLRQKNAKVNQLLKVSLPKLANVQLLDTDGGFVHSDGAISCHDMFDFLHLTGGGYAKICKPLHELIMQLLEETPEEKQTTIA", "assay": "PAFAH1B2 enzyme inhibitors, primary screen, biochemical, fluorescence polarization, human (AID 492953);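 also: 0% = enzyme with DMSO and 100% = wells lacking PAFAH1B2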", "conditions": "recombinant PAFAH1B2, FP-rhodamine activity probe, at 3.39 µM, active compounds read high", "values": [{"molecule": "CC(C)(C)c1ccc(CN2C(=O)CN=C(c3ccccc3)c3ccccc32)cc1", "inhibition": "88% (active)"}, {"molecule": "CCC(=NCc1ccco1)c1c(O)n(Cc2ccccc2)c(=O)[nH]c1=O", "inhibition": "3.82% (inactive)"}, {"molecule": "O=C1N=c2ccccc2=C/C1=C\\c1c(O)[nH]c(=S)[nH]c1=O", "inhibition": "3.53% (inactive)"}, {"molecule": "CCCCCCN=C(CC)c1c(O)n(CCCC)c(=O)[nH]c1=O", "inhibition": "5.01% (inactive)"}, {"molecule": "CNC(=O)O/N=C(\\N)Cc1csc2ccccc12", "inhibition": "7.09% (inactive)"}, {"molecule": "O=C(N/N=C/c1c(O)n(Cc2ccccc2)c(=O)[nH]c1=O)c1ccccc1", "inhibition": "18.9% (inactive)"}, {"molecule": "O=C(NCC(c1cccnc1)N1CCN(c2ccccc2)CC1)Oc1ccccc1", "note": "(stereo not given)", "inhibition": "4.28% (inactive)"}, {"molecule": "Cc1ccc2c(c1)=C/C(=C\\c1c(O)[nH]c(=O)[nH]c1=O)C(=O)N=2", "inhibition": "24.9% (active)"}, {"molecule": "CCC(C)(O)C(=O)OC1C(=O)OC2CC3C(C)=CC(=O)C(O)C3(C)C3C4(O)OCC23C1C(C)C4O", "note": "(stereo not given)", "inhibition": "-0.05% (inactive)"}, {"molecule": "Nc1ccc(C(=O)N/N=C2/CN3CCC2CC3)cc1", "inhibition": "-0.84% (inactive)"}, {"molecule": "Cc1cccc(OP(=O)(Oc2cccc(C)c2)OC(c2ccccc2)C(F)(F)F)c1", "note": "(stereo not given)", "inhibition": "10.7% (inactive)"}, {"molecule": "O=C(CSC1c2ccccc2-c2ccccc21)N/N=C/c1ccccc1", "inhibition": "8.06% (inactive)"}, {"molecule": "Cc1ccc(Cn2c(C)c3cnn(CC(=O)N4CCC5(CC4)OCCO5)c(=O)c3c2C)cc1", "inhibition": "4.99% (inactive)"}, {"molecule": "CCCCCn1c(=O)c(C(=O)Nc2c(C)n(C)n(-c3ccccc3)c2=O)c(O)c2ccccc21", "inhibition": "-3.03% (inactive)"}, {"molecule": "CN(C)CC1CCCCC1OC(=O)c1ccc(Cl)c(Cl)c1", "note": "(stereo not given)", "inhibition": "-0.45% (inactive)"}, {"molecule": "O=C(OCCN1CCOCC1)C1(c2ccccc2)CCCC1", "inhibition": "36.1% (active)"}, {"molecule": "CC/C(=N\\NC(=O)c1ccccc1O)c1c(O)n(Cc2ccccc2)c(=O)[nH]c1=O", "inhibition": "26.1% (active)"}, {"molecule": "N[C@@H](Cc1c[nH]c2ccccc12)c1nnc(SCc2c(F)cccc2Cl)o1", "inhibition": "3.92% (inactive)"}, {"molecule": "CNC(=O)O/N=C(\\N)Cc1csc2ccc(Cl)cc12", "inhibition": "71.7% (active)"}, {"molecule": "O=c1[nH]c(O)c(C=Nc2cc(F)cc(F)c2)c(=O)[nH]1", "inhibition": "-5.42% (inactive)"}, {"molecule": "CC1=CC(=Cc2sc3ccccc3[n+]2C)C=C(C)O1", "inhibition": "-0.8% (inactive)"}, {"molecule": "Cc1ccc(N(C)C(=O)Oc2cccc3ccc(C)nc23)cc1", "inhibition": "2.03% (inactive)"}, {"molecule": "CCOC(=O)C1(c2ccccc2)CCN(CC(O)c2ccc(NC(C)=O)cc2)CC1", "note": "(stereo not given)", "inhibition": "0.73% (inactive)"}, {"molecule": "CN(C)CC1Oc2ccccc2OC1(O)c1ccccc1", "note": "(stereo not given)", "inhibition": "0.51% (inactive)"}, {"molecule": "c1ccc(CCN2CCC3(CC2)OCCO3)cc1", "inhibition": "3.22% (inactive)"}]}]}
